CYP2C9 inh – blocks human cytochrome P450 2C9; inhibition, % at 5 µM; P11712; CYP2C9 Supersomes, luciferin-H conversion, luminescence; 20% of 96,000 active;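 active = blocking of liver enzyme CYP2C9 beyond about 50% at 5 µM, limit read from the data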
Target sequence (P11712 whole entry, looked up): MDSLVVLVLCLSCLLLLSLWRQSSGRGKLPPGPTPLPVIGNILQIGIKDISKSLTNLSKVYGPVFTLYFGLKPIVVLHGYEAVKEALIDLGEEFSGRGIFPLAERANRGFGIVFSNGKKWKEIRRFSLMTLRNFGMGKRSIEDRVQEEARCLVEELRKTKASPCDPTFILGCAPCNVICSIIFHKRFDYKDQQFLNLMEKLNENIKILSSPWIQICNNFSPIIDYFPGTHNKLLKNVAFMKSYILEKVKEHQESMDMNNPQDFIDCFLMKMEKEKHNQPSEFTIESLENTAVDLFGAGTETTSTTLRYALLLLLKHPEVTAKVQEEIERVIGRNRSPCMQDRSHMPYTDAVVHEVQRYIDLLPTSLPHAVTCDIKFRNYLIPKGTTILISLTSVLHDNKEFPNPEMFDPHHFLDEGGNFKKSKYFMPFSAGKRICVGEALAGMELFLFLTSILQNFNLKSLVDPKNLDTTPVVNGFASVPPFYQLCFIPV
CYP2C9 act – activators of human CYP2C9; 1.4% of 96,000 active; recombinant CYP2C9, luciferin-H conversion, luminescence; stronger effect = higher value; factor 1 = untreated enzyme, 0 = blocked; P11712; activation factor at 5 µM;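 active = activation factor of 2 or more for CYP2C9 at a 5 µM dose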;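 note: 0 = sulfaphenazole-blocked wells and 1 = vehicle-only wells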
PLAP act – activators of human placental alkaline phosphatase. purified PLAP enzyme, luminescent substrate read-out; stronger effect = higher value. AID 696. activation fold at 20 µM. P05187. 1.2% of 96,000 active; in the data active = activation fold above about 2
CYP2C19 inh – inhibitors of human CYP2C19; AID 778; 21% of 96,000 active; CYP2C19 Supersomes, luciferin-H EGE luminescence, 30 min; inhibition, % at 5 µM; P33261;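 active = CYP2C19 inhibition above a set limit at 5 µM in the primary screen, cut at about 50% in these data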;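 note: plate controls were negative control wells for no effect and 2.5 mM tranylcypromine positive control for full effect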
CYP2C19 act – cytochrome P450 2C19 (human) activation. 96,000 tested, under 10 active. recombinant CYP2C19, luciferin-H EGE luminescence; stronger effect = higher value; 0 = fully inhibited enzyme, 1 = untreated enzyme. AID 1025. activation factor at 5 µM. P33261;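 active = activation factor of at least 2 at 5 µM in the primary screen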;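 note: 0 = wells with 2.5 mM tranylcypromine and 1 = vehicle-only wells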
Active calls of the source: *. An excerpt weighted towards active compounds, which were near 31% of everything screened.

SMILES | CYP2C9 inh | CYP2C9 act | PLAP act | CYP2C19 inh | CYP2C19 act
CC(C(=O)NC1CCCC1)N(Cc1ccco1)C(=O)c1snc(C(=O)NC2CCCC2)c1N (configuration not stated) | 44 | 0.6 | 1.6 | 23 | 0.8
CCOc1ccc(C(=O)Nc2ccccc2N2CCOCC2)cc1 | -1 | 1 | 1 | 18 | 0.8
COc1ccc(-n2c(=S)[nH]c3cc(C(=O)NCCCN4CCCC4=O)ccc3c2=O)cc1 | -6 | 1.1 | 1.1 | 2 | 1
O=C(O)c1ccc(COCC(F)(F)C(F)F)o1 | -6 | 1.1 | 1 | 20 | 0.8
Cc1cccc(Oc2cc(N)cc([N+](=O)[O-])c2)c1 | 34 | 0.7 | 0.9 | 60* | 0.4
COc1ccc(/C=C2/SC(=O)N(NS(=O)(=O)c3ccccc3)C2=S)cc1OC | 70* | 0.3 | 1.6 | -6 | 1.1
COCCOC(=O)c1c(C)oc2ccc(OC(=O)c3c(OC)cccc3OC)cc12 | 96* | 0 | 1.6 | 93* | 0.1
Cc1ccc(C)c(NC(=O)c2ccc(N(C)S(C)(=O)=O)cc2)c1 | 51* | 0.5 | 1.1 | 14 | 0.9
CC(=O)c1ccc(S(=O)c2ccccc2)cc1 (configuration not stated) | -11 | 1.1 | 1 | 43 | 0.6
Cc1cccc(NC(=O)C2CCCN(S(=O)(=O)c3cccc4nsnc34)C2)n1 (configuration not stated) | 46 | 0.5 | 0.9 | 15 | 0.8
O=C(c1ccco1)N1CCC(c2ccccc2)C1 (configuration not stated) | 51* | 0.5 | 1 | 78* | 0.2
COCCN(CCOC)S(=O)(=O)c1ccc(C(=O)Nc2nnc(C)o2)cc1 | -12 | 1.1 | 1.1 | -18 | 1.2
Cc1ccc(C)c(S(=O)(=O)N2C(=S)NC(=O)C2C(C)C)c1 (configuration not stated) | 95* | 0 | 1.1 | 56* | 0.4
COc1cc(CN2CCN(S(=O)(=O)c3ccc(F)cc3)CC2)cc(OC)c1OC | 47 | 0.5 | 1.7 | 84* | 0.2
CC1(C)CC(=O)C(C2C3=C(CC(C)(C)CC3=O)Oc3ccccc32)=C(O)C1 (configuration not stated) | 44 | 0.6 | 1.7 | 8 | 0.9
O=C(CN(Cc1ccccc1)S(=O)(=O)c1ccc2c(c1)OCCO2)N/N=C/c1ccc(F)cc1 | 36 | 0.6 | 1 | 30 | 0.7
CCOC(=O)C1=C(C)NC(=O)NC1C (configuration not stated) | -5 | 1.1 | 0.8 | -5 | 1.1
CC(C)(C)C1CCc2c(C(=O)N/N=C/c3cccs3)csc2C1 (configuration not stated) | 63* | 0.4 | 1 | 35 | 0.7
COc1ccc2c(c1)CC/C(=C\c1ccc(OC)c(Cn3cccn3)c1)C2=O | 91* | 0.1 | 1.5 | 97* | 0
COc1ccccc1-c1nnc(SCC(=O)Nc2nc(-c3ccccc3)cs2)n1C | 98* | 0 | 1.8 | 91* | 0.1
Cc1csc2nc(CSc3ccc(Cl)cc3)cn12 | -261 | 3.6* | 1.2 | 73* | 0.3
CC1CCCC(N2CCN(C(=O)c3cccc(F)c3)CC2)C1 (configuration not stated) | 42 | 0.6 | 1.8 | 89* | 0.1
CC(C)Cc1[nH]c(=O)c(C#N)c2c1COC(C)(C)C2 | -10 | 1.1 | 0.9 | 46 | 0.5
Clc1ccccc1Cn1nnc2c(N3CCCC3)ncnc21 | -122 | 2.2* | 1.5 | 99* | 0
Cc1nn2cc(-c3ccc(Cl)cc3)nc2s1 | 13 | 0.9 | 0.8 | 12 | 0.9
SMILES | CYP2C9 inh | CYP2C9 act | PLAP act | CYP2C19 inh | CYP2C19 act
O=C(C1COc2ccccc2O1)N1CCc2ccccc21 (configuration not stated) | 34 | 0.7 | 0.8 | 92* | 0.1
Cc1ccc(NC(=O)NCCc2ccc(S(N)(=O)=O)cc2)cc1 | 23 | 0.8 | 0.9 | 14 | 0.9
COc1ccc2c(C(=O)CN3CCN(CCO)CC3)c[nH]c2c1 | 2 | 1 | 1.1 | 2 | 1
CCOC(=O)COC(=O)c1ccc(O)cc1 | -47 | 1.5 | 0.9 | 7 | 0.9
CC(=O)NCCc1ccc(S(=O)(=O)NC2OC(=O)c3ccccc32)cc1 (configuration not stated) | -14 | 1.1 | 1 | -19 | 1.2
O=C(Nc1ccc(C(=O)N2CCCCC2)cc1)C1CCCCC1 | 4 | 1 | 1.1 | -2 | 1
COc1ccc(S(=O)(=O)N2CCN(Cc3ccc(Cl)cc3)CC2)cc1 | -10 | 1.1 | 1.1 | 63* | 0.4
O=C(Nc1ccc(S(=O)(=O)N2CCOCC2)cc1)c1ccc(CN2CCc3ccccc3C2)cc1 | 55* | 0.4 | 1 | 23 | 0.8
CCc1c(C)sc(NC(=O)c2ccco2)c1C(=O)N1CCCCC1 | 7 | 0.9 | 1.3 | 2 | 1
COc1ccc(-c2noc(CCC(=O)Nc3cc(OC)ccc3OC)n2)cc1 | 82* | 0.2 | 1.7 | 98* | 0
O=C(CSc1nc2ccccc2s1)N1CCN(C(=O)c2ccco2)CC1 | 27 | 0.7 | 1.4 | 14 | 0.9
C=CCn1c(SCC(=O)Nc2ccccc2OC)nnc1-c1ccco1 | 10 | 0.9 | 0.9 | 54* | 0.5
CCOC(=O)C1C(=O)NC(SCC(N)=O)=C(C#N)C1c1ccccc1OCC (configuration not stated) | 42 | 0.6 | 1.4 | 76* | 0.2
CC(C)c1nc(NCc2ccccc2)c(C#N)c2c1CCCC2 | 36 | 0.6 | 1 | -8 | 1.1
COc1ccc(CNc2nc(NCc3ccc(OC)cc3)n(C(C)=O)n2)cc1 | 15 | 0.8 | 0.8 | -6 | 1.1
O=C(COC(=O)Cc1cn2ccsc2n1)NC12CC3CC(CC(C3)C1)C2 | 34 | 0.7 | 0.8 | 59* | 0.4
O=C(CSc1nn(-c2ccccc2)c(=S)s1)NC(=O)NCc1ccco1 | 47 | 0.5 | 1.3 | 35 | 0.7
COc1cccc(/C=N/n2c(-c3cccs3)n[nH]c2=S)c1 | 40 | 0.6 | 1 | 25 | 0.7
CCOc1ccccc1N(C(=O)c1snc(C(N)=O)c1N)C(C(=O)NCCC(C)C)c1ccco1 (configuration not stated) | 50* | 0.5 | 1.5 | 40 | 0.6
CCC(=O)n1nc(NCc2ccccc2OC)nc1NCc1ccccc1OC | 52* | 0.5 | 1.1 | 36 | 0.6
Nc1ncnc2nc(SCCc3ccccc3)[nH]c12 | 11 | 0.9 | 2* | 20 | 0.8
CC1=NC(Nc2nc(C)c3ccccc3n2)=NC(C)(C)C1 | 3 | 1 | 1.4 | -2 | 1
COCCn1c(SCC(N)=O)nnc1-c1c[nH]c2ccccc12 | 12 | 0.9 | 0.9 | 27 | 0.7
Cc1c(C(=O)NCCN2CCOCC2)oc2ccc(S(=O)(=O)N3CCCCCC3)cc12 | 27 | 0.7 | 1.6 | 10 | 0.9
COc1cc(/C=N/NC(=O)CNC(=O)c2ccccc2)ccc1OC(=O)c1cccs1 | 38 | 0.6 | 1 | 27 | 0.7
CC(C)OC(=O)c1c(-c2ccc(C(C)C)cc2)csc1NC(=O)C1CCCO1 (configuration not stated) | 23 | 0.8 | 0.9 | -4 | 1
